Screen size: about 300,000 compounds; about 5,200 (1.7%) were called active. This is one part of a sample in which actives are shown more often than they occur.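 The calls were made as follows: active = mean replicate activation of at least 50% with a set share of replicates each reaching 50%; inconclusive = only one of those two conditions met; inactive = mean below 50% and too few replicates reaching it.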
Assay: HSF-1 activators, primary screen, NIH3T3-HGL cells, MG132 stress, luminescence, single point (AID 504408);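 also: 0% = median of the neutral control wells and 100% = twice that signal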
Settings: NIH3T3-HGL HSF-1 luciferase reporter, MG132, 8 h; at 9 µM; stronger effect = higher value; 100% = twice DMSO control signal

activation, inactive:
CN(C)c1ccnc(Oc2ccc(F)cc2)c1C#N 3.38%, COc1ccc(S(=O)(=O)NCC(c2ccco2)N2CCOCC2)cc1 (stereo not given) -18.5%, CCN1C(=O)[C@H]2[C@@H](c3ccc(-c4ccc(OC)cc4)cc3)N[C@@](Cc3ccccc3)(C(=O)OC)[C@H]2C1=O 22.5%, COc1ccc(-n2nnnc2CNC(=O)c2ccc3ccccc3c2)cc1 3.44%, CN(C)CCn1c2c(c(SCC(=O)Nc3ccccc3C(F)(F)F)nc1=O)CCCC2 -8.06%, COc1cccc(N2CC(C(=O)NCc3n[nH]c(=O)c4ccccc34)CC2=O)c1 (stereo not given) 8.81%, COC(=O)c1c(NC(=O)CN(c2ccc(C)c(C)c2)S(C)(=O)=O)sc2c1CCCC2 31.3%, O=C(NCc1cccnc1)c1cc(S(=O)(=O)N2CCOCC2)c(Cl)cc1Cl -12.2%, Cc1ccc(S(=O)(=O)N2CCCCC2)cc1C(=O)N(C)CC(=O)Nc1cccc(F)c1 5.46%, COc1ccc(N2CCN(C(=O)/C(C#N)=C/c3ccccc3)CC2)cc1 -4.53%, C=CCn1c(SCc2ccc(C(=O)NCCO)cc2)nc2ccccc2c1=O -5.63%, Cc1nn(-c2ccccc2)c(Cl)c1C(=O)Nc1ccccc1 -8.73%, Cc1cc(C)cc(NC(=O)C2CCN(c3nc(C)cc(C)n3)CC2)c1 11%, CCCCn1c(N)c(N(CC)C(=O)c2ccc(N(C)S(=O)(=O)c3ccc(C)cc3)cc2)c(=O)[nH]c1=O -9.17%, O=C(OCCOCn1cc(Br)c(=O)[nH]c1=O)c1ccccc1 -0.69%, O=C(Nc1ccc(NC(=O)c2ccco2)c(Cl)c1)c1cccc([N+](=O)[O-])c1 0.794%, CCc1nnc(SCc2cccc(F)c2)nc1CC -33.8%, CCCCn1c(N)c(N(CC(C)C)C(=O)CN(C)S(=O)(=O)c2ccc(F)cc2)c(=O)[nH]c1=O -2.61%, Cc1ccc(S(=O)(=O)N2CCN(C(=O)c3ccccc3-c3nc4ccccc4s3)CC2)c(C)c1 -2.98%, CCC(c1nnnn1Cc1ccco1)N(CCc1ccccc1)Cc1cc2ccc(OC)cc2[nH]c1=O (stereo not given) 9.84%, COC(=O)CSc1nc(C)c2ccc(OC)cc2n1 17.7%, c1cnc(Nc2nc(-c3ccc4ccccc4c3)cs2)nc1 38.8%, COCn1c(COc2ccccc2)nc2ccccc21 23.9%, O=C(NNC(=O)c1cc2c(s1)CCCC2)c1ccccc1 5.42%, CN(c1ccccc1)S(=O)(=O)c1ccc(Cl)c(C(=O)NCCc2c[nH]c3ccccc23)c1 -1.41%, CCCN(CC(=O)Nc1ccccc1OC)C(=O)CCC(=O)c1ccc(F)cc1 -3.54%, COc1ccc(CC(=O)N/N=C/c2cc([N+](=O)[O-])cc(Br)c2O)cc1 -6.91%, CCOC(=O)c1ccc(NC(=S)N2CCCC2)cc1 17.9%, Cc1ccc(C(=O)NC2CCCC(C)C2C)cc1S(=O)(=O)N1CCCCC1 (stereo not given) 2.09%, CCOC(=O)C1=C(CN2CCc3ccccc32)NC(=O)NC1c1cc(C)ccc1C (stereo not given) 15.2%, Cc1nn(C)c(C(=O)NNC(=S)NC2CCCCC2)c1Cl 22.3%, CCOc1ccc(CCNC(=O)COC(=O)c2c(OC)cccc2OC)cc1OCC -2.88%, Cc1cccc(C(=O)NCC(=O)OCC(=O)N2CC3(C)CC2CC(C)(C)C3)c1 (stereo not given) 15.9%, CCOC(=O)c1ccc(CS(=O)c2ccc(Cl)cc2)o1 (stereo not given) 8.33%, Cc1ccc(SCCC(=O)Nc2cc(C)on2)cc1 -5.42%, CCC(c1nnnn1Cc1ccccc1)N(Cc1cc2cc(OC)ccc2[nH]c1=O)CC1CCCO1 (stereo not given) 17.4%, CC(C)C(=O)OCC(=O)Nc1ccc2c(c1)CCC2 41.4%, COc1ccc(-c2nc3ccccc3c(=O)n2CCc2ccc(O)cc2)cc1 29.5%, COc1ccc(NC(=O)CN(C)C(=O)c2ccc(NC3CC3)c([N+](=O)[O-])c2)cc1 5.08%, Nc1nonc1-n1nnc(C(=O)N/N=C/c2ccccc2O)c1CN1CCCC1 12.4%, COc1ccccc1NS(=O)(=O)c1ccc(C(=O)N2CCN(c3ccccc3O)CC2)cc1 14.5%, Cc1cc(Nc2ccc(Br)cc2)nc2ccccc12 0.857%, COc1ccc(C(=O)Nc2ccnn2C2CCN(Cc3ccncc3)CC2)cc1 0.31%, CCOC(=O)/C(C#N)=C/c1ccc(N2CCN(Cc3ccccc3)CC2)cc1 -3.55%, COc1ccc(-c2cc(C(=O)N(C)CC(=O)Nc3ccccc3Cl)c3ccccc3n2)cc1OC -23.1%, Cc1nc(-c2ccccc2)sc1C(=O)/C=C/N(C)C -1.43%, COc1ccc(C(C#N)(CC(=O)O)c2cnccn2)cc1OC (stereo not given) -7.73%, CCOC(=O)CC1C(=O)NCCN1c1nc2c(C)cccn2c(=O)c1/C=C1\SC(=S)N(C(C)CC)C1=O (stereo not given) -29%, Cn1nc(C(F)(F)F)cc1C(=O)O 15.5%, CC(Sc1nn(-c2ccc(Cl)cc2)c(=S)s1)C(=O)NCC1CCCO1 (stereo not given) 3.22%, Cc1ccc(Cc2nc(-c3cccc(C)c3)no2)cc1 17.5%, S=C(Nc1cccc(Cl)c1)Nc1ccc2c(c1)OCCO2 5.58%, Cc1csc2nc(O)c(C(=O)NCCN3CCOCC3)c(=O)n12 -6.85%, CC(OC(=O)CNC(=O)c1cccc(F)c1)C(=O)NC1CCCCC1C (stereo not given) -3.7%, NC(=O)NC(=O)C(OC(=O)CCNS(=O)(=O)c1ccccc1)c1ccccc1 (stereo not given) 18.2%, Cc1ccc(NC(=O)c2cnc(SCC(=O)NCC3CCCO3)n(C)c2=O)cc1 (stereo not given) 7.91%, O=C(CCN1C(=O)C2CCCCC2C1=O)Nc1ccc(OC(F)F)cc1 (stereo not given) 20.6%, O=C(c1ccncc1)N1CCN(S(=O)(=O)c2cccc([N+](=O)[O-])c2)CC1 4.99%, C=CCNC(=O)C1CC2c3ccccc3C1c1ccccc12 (stereo not given) 0.377%, COC(=O)N/N=C/c1c[n+]([O-])c2ccccc2[n+]1[O-] 0.846%, CC(=NCc1ccco1)c1c(C(F)(F)F)[nH]n(-c2nc3ccccc3s2)c1=O -45.7%, Cc1ccc2nc(SCC(=O)N3CCN(c4ccccc4)CC3)nc(=O)n2c1 -13.7%, CCNc1nc(NCC)nc(N/N=C/c2ccc(O)c(OC)c2)n1 -8.51%, COc1ccccc1C(=O)Nc1cccc(C(=O)N2CCOCC2)c1 8.16%, O=[N+]([O-])c1ccccc1/C=C/CN1CCCC(CO)C1 (stereo not given) -4.33%, Cc1ccccc1NC(=O)c1ccccc1NS(=O)(=O)c1cccc2cccnc12 -9.95%, Cc1ccc(O)c(CNc2nc3ccccc3n2C)c1 6.25%, O=S(=O)(Nc1ccc(-c2ccc(N3CCOCC3)nn2)cc1)c1cc(Cl)ccc1Cl 12.9%, Cc1n[nH]c(=O)c2c(NC(=O)CSc3ccccc3F)oc(C)c12 6.59%, CCCNC(=O)c1onc(CSc2ccc(F)cc2)c1C(=O)NC(C)C -0.0105%, COC(=O)[C@]1(C)N[C@H](c2ccc(-c3ccc(Cl)c(Cl)c3)cc2)[C@@H]2C(=O)N(C)C(=O)[C@@H]21 23%, Cc1ccc(NNC(=O)c2c(F)cccc2Cl)cc1Cl 0.438%

activation, active:
CC1=NOC(=O)/C1=C\c1ccccc1 54.7%, CCc1cc(C(c2ccccc2OC)N2CCOCC2)c(NC(=O)c2ccccc2)s1 (stereo not given) 68.8%, O=C(Nc1ccc2c(c1)CCC2)c1ccc(Br)s1 71%, COc1cc2c(cc1OC)C(C)N(S(=O)(=O)c1cnc(Cl)c(Cl)c1)CC2 (stereo not given) 227%, O=C(/C=C/NCc1ccc(F)cc1)c1ccccc1 57.4%, CCN(CC)S(=O)(=O)c1ccc(-c2cn3ccc(C)cc3n2)cc1 58.1%, Cc1[nH]c(=O)c(C(=O)/C=C/c2ccccc2)c2c1CCCC2 71%, COc1ccc(F)cc1S(=O)(=O)Nc1ccc2c(c1)OCO2 53.7%, N#Cc1ccc(C2N=C(c3ccccc3)NO2)cc1 (stereo not given) 56.2%, Cc1ccc2nnn(Cc3cccc(C(C)(C)C)c3O)c2c1 59.9%, Cc1cc(C(=O)N/N=C\C(Br)=C\c2ccccc2)c(C)o1 112%, Cc1ccc(N/C=C/C(=O)c2ccccc2)cc1C 77.8%, O=C(NCCc1ccccc1)c1ccc2c(c1)N(Cc1ccccc1)CCS2 82.5%, CCCCOC(=O)CCCc1ccc([N+](=O)[O-])cc1[N+](=O)[O-] 65%, CCOc1ccc(NC(=S)N2CCCCCC2)cc1 65.8%, Cc1ccc(N2C(=O)SC(N(CC(=O)O)c3ccc(C)cc3)C2=O)cc1 (stereo not given) 96.4%, CNc1nc(-c2ccccc2)cc(-c2ccccc2)n1 74.1%, Cc1nnnn1/C(=C\c1ccccc1)C(=O)OCC(=O)N1CC2(C)CC1CC(C)(C)C2 (stereo not given) 82.4%

Reference: PubChem BioAssay AID504408 (Broad Institute, 2011)
